High-throughput results: PubChem, National Center for Advancing Translational Sciences (NCATS)
In the library only some 7.4% were active in any assay of this set; here they are far more common.
SNCA viab count: GF-AFC viability counterscreen for inhibitors of alpha-synuclein gene (SNCA) expression; HEK-293-SNCA-luc viability, GF-AFC fluorescence, 24 h; Potency, µM (doses to about 57.1 µM), for inactives: at the top dose activity change, negative = cytotoxicity, actives largely listed as cytotoxic; 0.12% of 150,000 active; AID 1671193, 2021;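 further: 0% = DMSO-treated cells and -100% = medium-only wells without cells; nearly all actives have a fitted effect of over 30% in size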
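HEK-293-SNCA-luc cells (1500/well) plated 24 h, then exposed 24 h to a dilution series; GF-AFC added 30 min at 37C, fluorescence 405/540 nm; normalised to medium-only and DMSO wells, Hill fit.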
NPR1 antag: Natriuretic polypeptide receptor (hNpr1) antagonism - Primary qHTS; Atrial natriuretic peptide receptor 1 (Homo sapiens), P16066; HEK293 hNpr1 GloSensor cGMP, ANP-stimulated luminescence; Potency, µM (doses to about 46.3 µM), without a hit: at the top dose activity change, negative = inhibition, actives largely listed as inhibitors; 1.6% of 76,000 active; calls by dose curve; further: nearly all actives have a fitted effect of over 60% in size
Target sequence (P16066 whole entry, looked up): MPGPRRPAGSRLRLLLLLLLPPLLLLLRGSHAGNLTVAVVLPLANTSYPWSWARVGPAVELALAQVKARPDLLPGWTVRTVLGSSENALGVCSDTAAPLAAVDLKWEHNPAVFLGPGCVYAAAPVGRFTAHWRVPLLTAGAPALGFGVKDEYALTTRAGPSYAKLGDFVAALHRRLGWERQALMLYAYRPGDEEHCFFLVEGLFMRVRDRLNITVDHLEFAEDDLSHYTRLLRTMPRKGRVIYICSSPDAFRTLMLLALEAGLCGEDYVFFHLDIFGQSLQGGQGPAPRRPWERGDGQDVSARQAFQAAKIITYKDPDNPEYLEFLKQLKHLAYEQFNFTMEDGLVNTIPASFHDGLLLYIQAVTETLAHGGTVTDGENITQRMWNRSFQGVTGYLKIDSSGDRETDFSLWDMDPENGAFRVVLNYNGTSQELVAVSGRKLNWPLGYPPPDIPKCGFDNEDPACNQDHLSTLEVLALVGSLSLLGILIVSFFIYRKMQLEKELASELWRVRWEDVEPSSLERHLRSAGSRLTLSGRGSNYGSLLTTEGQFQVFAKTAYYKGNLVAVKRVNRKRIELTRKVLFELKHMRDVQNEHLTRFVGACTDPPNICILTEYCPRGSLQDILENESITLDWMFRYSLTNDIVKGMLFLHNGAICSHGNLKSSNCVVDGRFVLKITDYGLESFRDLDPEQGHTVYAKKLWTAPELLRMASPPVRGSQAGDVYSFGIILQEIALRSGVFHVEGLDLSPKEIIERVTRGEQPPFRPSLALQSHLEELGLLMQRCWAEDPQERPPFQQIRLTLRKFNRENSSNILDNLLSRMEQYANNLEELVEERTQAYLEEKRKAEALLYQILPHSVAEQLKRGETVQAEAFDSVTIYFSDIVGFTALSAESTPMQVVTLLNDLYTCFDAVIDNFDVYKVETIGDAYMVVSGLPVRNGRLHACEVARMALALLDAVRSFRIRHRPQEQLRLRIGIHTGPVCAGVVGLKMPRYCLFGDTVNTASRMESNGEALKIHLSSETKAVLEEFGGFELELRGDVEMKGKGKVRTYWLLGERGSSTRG
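HEK293 cells stably expressing human Npr1 and cGMP GloSensor pGS-40F, loaded 2 h with 2% GloSensor reagent, given compound 30 min at room temperature. Luminescence read before and 20 min after 0.1 nM hNppA.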
HEK293 tox: Cytotoxic Profiling in HEK 293 Cell Line of Diverse Libraries Using Quantitative High-Throughput Screening; HEK 293 viability, ATP luminescence (CellTiter-Glo), 48-72 h; Potency, µM (doses to about 115 µM), inactives show at the highest dose activity change, negative = cytotoxicity, actives largely listed as inhibitors; 6.6% of 94,000 active; AID 1345083, 2018; further: nearly all actives have a fitted effect of over 60% in size
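CellTiter-Glo luminescence (cellular ATP) was read after 48 or 72 hr of compound exposure at 37 degree Celsius. Cells were HEK 293 plated at 250 cells/well.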
FLuc inh: Firefly luciferase inhibition profiling of diverse chemical library using quantitative high-throughput screening. 2.5% of 76,000 active. Luciferin 4-monooxygenase (Photinus pyralis), P08659. purified P. pyralis luciferase, luminescence, biochemical. Potency, µM (doses to about 115 µM), actives largely listed as inhibitors. AID 1347043, 2019; further: nearly all actives have a fitted effect of over 65% in size
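Purified P. pyralis luciferase (10nM final) in 50mM Tris acetate pH 7.5, 10mM Mg acetate, 0.01% Tween-20, 0.05% BSA with 10uM D-luciferin and 10uM ATP. Compounds titrated qHTS. Luminescence imaged on CCD.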
3T3 cytotox: Cytotoxic Profiling in NIH 3T3 Cell Line of Diverse Libraries Using Quantitative High-Throughput Screening. NIH 3T3 viability, CellTiter-Glo ATP luminescence, 48-72 h. Potency, µM (top dose mostly 96.7 µM), without a hit: top-dose activity change, negative = cytotoxicity, hits mostly inhibitors. 4.3% of 94,000 active. AID 1345082, 2018; further: nearly all actives have a fitted effect of over 55% in size
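NIH 3T3 cells at 400 cells/well received 23 nL of compound by pintool and were incubated 48 or 72 h at 37 °C. Viability was read as ATP-coupled CellTiter-Glo luminescence.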
SNCA expr inhib: Primary qHTS assay for inhibitors of alpha-synuclein gene (SNCA) expression; Potency, µM (series often up to 57.2 µM), for inactives: at the top dose activity change, negative = inhibition, usual class: inhibitors; HEK-293 SNCA-luciferase knock-in, luminescence, 24 h; 0.17% of 140,000 active;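 further: plate controls were DMSO cells for no effect and cell-free wells for full effect; nearly all actives have a fitted effect of over 45% in size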
An asterisk follows results filed as active; i = inactive; ? = inconclusive; / = no result given; [ ] = another dose, or the depositor's remark. Unless noted, the call rests on the fitted dose curve; in most records, active means well fitted curve in the direction sought with a large enough effect; inconclusive means small, poorly fitted or top-dose-only effect, or another doubt; inactive means no such curve, though single readings can be large; an effect the other way counts as inactive or inconclusive. Unless noted, on the % scale 0 is the no-effect control and ±100 the full control effect; potency means the concentration at half of the fitted maximal effect.

SMILES	SNCA viab count	NPR1 antag	HEK293 tox	FLuc inh	3T3 cytotox	SNCA expr inhib
O=C(NCC1CC1)c1csc(N2CCN(c3ccccc3F)CC2)n1	-8%	-24%	35µM*	i	13µM*	?
Fc1ccc(-c2cnc([C@@H]3COCCN3Cc3cnc4ccccc4c3)[nH]2)c(F)c1	-14%[87.6 µM]	-14%[70.6 µM]	89µM*	i	?	-19%[87.6 µM]
O=C(Nc1ccc(F)cc1)N1CC[C@H]2COC(=O)N2c2cc(F)ccc2C1	-8%[87.6 µM]	4%[70.6 µM]	-8%[172 µM]	56µM*	?	60%[87.6 µM]
O=S(=O)(c1cccs1)N1CCN(c2ccc3nnc(C4CC4)n3n2)CC1	/	/	-29%	/	?	/
COc1ccc(CN2Cc3[nH]nc(-c4cccc(O)c4)c3CC2=O)cc1	1%[87.6 µM]	-12%[70.6 µM]	?	i	10µM*	4%[87.6 µM]
OCC1(CN2CCCC2)CCN(Cc2ccc3ccccc3c2)CC1	-2%	3%	40µM*	i	40µM*	15%
COc1ccccc1Cn1c(-c2cccc(Cl)c2)nc(C)c(CCO)c1=O	6%	0%	?	i	?	-1%
Cc1nn(-c2ccc(C(C)(C)C)cc2)c(C)c1[C@@H]1C=C[C@@H](NC(=O)NCc2ccccc2)C1	?	18µM*	28µM*	?	?	36%[87.6 µM]
COCCNC(=O)c1ccc(OC2CCN(CCC(C)c3ccc(C)o3)CC2)c(Cl)c1 (stereo unspecified)	-8%	1%	89µM*	i	?	20%
CC(C)N[C@H]1C[C@@H](Cc2cc(-c3ccccc3)on2)C1(C)C	-16%[87.6 µM]	4%[70.6 µM]	63µM*	?	63µM*	101%[87.6 µM]
CN(C)c1ccc2ncc(Nc3cc(F)cc(N4CCOCC4)c3)n2n1	2%[87.6 µM]	2%[70.6 µM]	?	?	?	-4%[87.6 µM]
O[C@H]1[C@H](NCc2ccc(-c3ccccc3)cc2)[C@H]2CO[C@H](O2)[C@@H]1Sc1ccccc1	-20%[87.6 µM]	?	40µM*	i	63µM*	?
CC1=C[C@@H](CN2CCOCC2)[C@H](C(C)C)C[C@H]1Cc1nnc(-c2ccc(N(C)C)cc2)o1	-10%	-26%	?	i	?	-22%
Cc1ccc(-c2cc3c(=O)n(CCNC(=O)c4ccc5ccccc5n4)ccn3n2)cc1C	-3%	-4%	i	?	i	67%
Cc1cc(NC(=O)c2ccc3c(c2)N(C)C2CCCCN2C3=O)ccc1F (stereo unspecified)	30%[12.5 µM]	-24%	?	22µM*	?	134%
Cn1ncc2c(C(=O)NCC3CC3)cc(-c3ccsc3)nc21	-12%[87.6 µM]	/	?	/	89µM*	-16%[87.6 µM]
Cc1ccc(NC(=O)Cn2ccn3nc4c(c3c2=O)CCCCC4)cc1C	-2%	?	40µM*	i	-25%	-1%
COCCn1c(=O)c(C(=O)N2CCN(C(=O)NC3CCCC3)CC2)nc2cccnc21	1%	/	i	/	-8%	-17%
CC1=C[C@@H](CN)[C@H](C(C)C)C[C@H]1Cc1nc2ccc(Cl)cc2[nH]1	?	-12%[70.6 µM]	50µM*	i	45µM*	-20%[87.6 µM]
Cc1nc(-c2ccccc2)n(Cc2ccccc2Cl)c(=O)c1CCO	12%	-7%	?	i	45µM*	30%
N#Cc1cccc(-c2c(C(=O)NCc3cccc(Cl)c3)nc3sccn23)c1	-3%	/	?	/	?	-1%
O=C([C@H]1CCCN1C(=O)c1cccc(Cl)c1)N1CCC(N2CCOC2=O)CC1	1%	/	-10%	/	-11%	7%
Cn1c(=O)c2ccnn2c2ccc(C(=O)NCC3CCN(Cc4cccc(F)c4)CC3)cc21	-11%	2%	79µM*	i	?	15%
O=C(C1CCCCCC1)N1CCC(n2cc(C3CCCCC3)nn2)CC1	-11%	?	89µM*	i	?	4%
CCN1CCN(C(=O)c2ccc3nnc(-c4cccc(C(F)(F)F)c4)n3c2)CC1	1%	/	-3%	/	-7%	1%
SMILES	SNCA viab count	NPR1 antag	HEK293 tox	FLuc inh	3T3 cytotox	SNCA expr inhib
c1ccc(Cn2cc(CN3CCN(c4ccncc4)CC3)c(-c3cc4ccccc4o3)n2)cc1	-19%	1%	40µM*	i	28µM*	-13%
COc1ccc(-c2nc(C)nc3c2CN(C(=O)Cc2ccc(F)cc2)CC3)cc1	-1%	/	-5%	/	-5%	20%
COc1cc(C(=O)NC2CCN(c3cc(-c4ccc(Cl)cc4)[nH]n3)C2)cc(OC)c1OC (stereo unspecified)	-10%	-2%	?	i	?	-4%
CC(=O)N1CCCN(c2cc(Cl)nc3ccnn23)CC1	10%[87.6 µM]	31%[70.6 µM]	-22%[172 µM]	i	-19%[138 µM]	33%[87.6 µM]
CN(C)C(=O)c1ccc(-c2cc(NC3CCCC3)nc3[nH]ccc23)o1	0%	6%	45µM*	?	?	15%
CC(C)CCN1CCC(N(C(=O)NCCc2ccccc2)C2CCOCC2)CC1	-8%	-2%	?	i	-9%	1%
COc1ccccc1-c1cccc(CN2CCC(NC(=O)N(C)C)CC2)c1	10%	/	79µM*	/	?	-12%
O=C(c1ccccc1Cl)N1CCN(c2ccc3nnc(-c4ccccc4)n3n2)CC1	/	/	-21%	/	?	/
O[C@@H]1C[C@@H](c2nc(-c3ccc4c(c3)OCO4)no2)N(Cc2ccccc2)C1	-3%[87.6 µM]	-5%[70.6 µM]	?	50µM*	?	173%[87.6 µM]
Cc1nn(-c2ccccc2)c2c1C(C(C)C)N(C1CCN(C(=O)c3ccccc3)CC1)C2=O (stereo unspecified)	/	/	45µM*	/	?	/
CCNC(=O)c1coc(COc2ccc3c(c2)C(c2ccc(F)cc2)N(C(=O)CC(C)C)CC3)n1 (stereo unspecified)	-4%	-18%	?	i	?	-31%
N#Cc1cccc(C(=O)N2CCC(N3C(=O)[C@H]4CN(Cc5ccccc5)C[C@H]4C3=O)CC2)c1	5%	/	?	/	?	-34%
